Assay outcomes as filed in PubChem.
In the library only some 11% were active in any assay of this set; here they are far more common.
hNpr1 antagonist – blocks ANP-stimulated signaling of human Npr1 receptor; P16066; AID 1347048; 76,000 compounds, 1.6% hits; Potency, µM (top dose mostly 46.3 µM), without a hit: at the highest dose activity change, negative = inhibition, actives largely listed as inhibitors; HEK293 hNpr1 GloSensor cGMP, ANP-stimulated luminescence; calls by dose curve; further: nearly all actives have a fitted effect of over 60% in size
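HEK293 cells stably expressing human Npr1 and cGMP GloSensor pGS-40F, loaded 2 h with 2% GloSensor reagent, given compound 30 min at room temperature. Luminescence read before and 20 min after 0.1 nM hNppA.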
3T3 cytotox – kills NIH 3T3 cells; NIH 3T3 viability, CellTiter-Glo ATP luminescence, 48-72 h; Potency, µM (doses to about 96.7 µM), for inactives: at the top dose activity change, negative = cytotoxicity, actives largely listed as inhibitors; 94,000 compounds, 4.3% hits; AID 1345082; further: nearly all actives have a fitted effect of over 55% in size
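Cytotoxicity is measured as loss of cellular ATP: NIH 3T3 cells (400/well) are exposed to compound for 48 or 72 hr at 37 °C, then CellTiter-Glo luminescence is imaged after 10 min at room temperature.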
FLuc inh – blocks purified firefly luciferase enzyme activity | purified P. pyralis luciferase, luminescence, biochemical | Potency, µM (highest dose often 115 µM), actives largely listed as inhibitors | 76,000 compounds, 2.5% hits | AID 1347043; further: nearly all actives have a fitted effect of over 65% in size
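Purified P. pyralis luciferase (10nM final) in 50mM Tris acetate pH 7.5, 10mM Mg acetate, 0.01% Tween-20, 0.05% BSA with 10uM D-luciferin and 10uM ATP. Compounds titrated qHTS. Luminescence imaged on CCD.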
HEK293 tox – kills HEK 293 cells. HEK 293 viability, ATP luminescence (CellTiter-Glo), 48-72 h. 94,000 compounds, 6.6% hits. Potency, µM (series often up to 115 µM), for the others: at the top dose activity change, negative = cytotoxicity, most hits filed as inhibitors; further: nearly all actives have a fitted effect of over 60% in size
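Cytotoxicity was scored by loss of ATP-coupled luminescence (CellTiter-Glo) in HEK 293 cells. Compound treatment ran 48 or 72 hr at 37 degree Celsius, 5% CO2, 95% humidity.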
Starred values were filed as active, the others as inactive; i = inactive; ? = inconclusive; . = no result given; ! = not active in a repeat; [ ] = remark or other dose. Unless noted, the call rests on the fitted dose curve; in most records, active means well fitted curve in the direction sought with a large enough effect; inconclusive means small, poorly fitted or top-dose-only effect, or another doubt; inactive means no such curve, though single readings can be large; an effect the other way counts as inactive or inconclusive. On the % scale 0 is the no-effect control and ±100 the full control effect; potency means the concentration at half of the fitted maximal effect.

SMILES	hNpr1 antagonist	3T3 cytotox	FLuc inh	HEK293 tox
COCC1CN(C2CCC2)CC12CCN(Cc1ccc(OC)c(OC)c1)CC2 (stereo unspecified)	-10%	?	i	?
CCOC(=O)CC(=O)N1CCC2(CC1)[C@H](C(=O)OCC)[C@@H](O)C(=O)N2Cc1ccccc1	.	?	.	0%
CSCC[C@@H]1NC(=O)c2cc(NC(=O)c3n[nH]c4c3CCCC4)ccc2NC1=O	-2%	-16%	i	-19%
NCCc1cccc(CN2CCC(Oc3cccc(F)c3)CC2)c1	2%	?	i	?
COc1cccc(-c2nc(CN3CCCC3=O)no2)c1	5%	-3%	?	12%
O=C(Nc1cccc(-c2nnc3n2CCCC3)c1)c1ccccc1Cl	0%	0%	i	6%
COc1ccc(C(=O)NC2CCN(Cc3ccc(-c4ccccc4OC)cc3)C2)cc1 (stereo unspecified)	.	22µM*	.	?
c1ccc(O[C@H]2COCCN(Cc3ccc(-c4ccccc4)cc3)C2)cc1	-24%[70.6 µM]	?	i	-29%[172 µM]
CN1C[C@@H](NS(=O)(=O)Cc2ccccc2)C[C@H]1c1nc(-c2ccccc2)no1	-15%[70.6 µM]	?	i	?
O=C(Nc1ccc2c(N3CCOCC3)ncnc2c1)c1ccccc1C(F)(F)F	5%	28µM*	i	?
COc1ccc(F)cc1-c1cccc(C(=O)NCC(=O)NCc2ccc(C(F)(F)F)cc2)c1	.	40µM*	.	40µM*
O=S(=O)(c1cccnc1)N1CCC(N(Cc2cccnc2)C2CCOCC2)CC1	3%	?	i	-9%
CC(=O)N1CCCC(c2[nH]ccc2C(=O)N2CCc3ccccc32)C1 (stereo unspecified)	0%	-28%	i	-21%
Cc1cc(C(=O)NCc2c(C)ncc3c2CCNC3)ccc1F	4%	0%	i	-15%
O=C(NC1CCCCC1)c1c(-c2ccccc2)cc(=O)n2c1CCC2	.	-9%	.	3%
O=C(NCCc1ccc(Cl)cc1)c1nc2sccn2c1Br	16%	-15%	18µM*	-21%
CCOc1ccc(C(=O)NC2CCN(c3cc(-c4ccccc4)[nH]n3)CC2)cc1OCC	-5%	-16%	i	?
CC(C)(C)c1[nH]nc2c1C(c1ccnc3ccccc13)CC(=O)N2 (stereo unspecified)	-5%	32µM*	i	-8%
COc1ccc(C(=O)NC2CCCc3c2[nH]c2ccccc32)cc1OC (stereo unspecified)	-12%	?	i	45µM*
Cc1cc(C)n(CCC(=O)N2CC(Oc3cccc(-c4nc(-c5ccccc5)no4)c3)C2)n1	?	40µM*	28µM*	?
COCCc1noc(-c2ccccc2OC2CNC2)n1	9%	-22%	i	-1%
Cc1nc(-c2cn(C3CCCN(C(=O)c4cccc(C#N)c4)C3)nn2)no1 (stereo unspecified)	-2%	-25%	i	-6%
CN1CCC2(C1)CN(Cc1ccccc1)c1ccc(C(=O)Nc3ccc(F)cc3)cc12 (stereo unspecified)	-1%[70.6 µM]	25µM*	i	40µM*
O=C1CC(c2ccccc2)N(Cc2ccc(C(F)(F)F)cc2)CCCCCN1 (stereo unspecified)	?	?	i	?
COc1ccccc1-c1ccc(CN2CCCCC2C(=O)N2CCC(c3ccccc3)CC2)cc1 (stereo unspecified)	.	40µM*	.	25µM*!
SMILES	hNpr1 antagonist	3T3 cytotox	FLuc inh	HEK293 tox
COc1cccc(CN2C(=O)OC3(CCN(C(=O)c4ccn(C)n4)CC3)C2(C)c2cccnc2)c1 (stereo unspecified)	1%	35µM*	i	-21%
CCn1cc(CN2CCC(N3C(=O)C4(CCCC4)C3c3ccccc3)CC2)cn1 (stereo unspecified)	1%	0%	i	-2%
COCCCNC(=O)CNC(=O)c1ccc(-c2cnc3ccccc3c2)cc1	.	-40%	.	79µM*
O=C(c1ccc(F)c(F)c1)N1CCCC(n2cc(-c3nc(-c4ccccc4)no3)nn2)C1 (stereo unspecified)	11µM*	?	?	45µM*
O=C(NCc1ccc(F)cc1)c1cn2cc(-c3ccc(C(F)(F)F)cc3)sc2n1	.	?	.	50µM*
O=C(Cc1cccnc1)N1CCCC(c2ccccc2)(c2ccccc2)C1	-4%	-16%	i	45µM*
COc1ccc(-c2ccc(C(=O)NCC(F)(F)F)cc2)nn1	.	-27%[138 µM]	.	-6%[172 µM]
CCN1c2cc(C(=O)Nc3ccc(OC)cc3)ccc2C(=O)N2CCCCC21 (stereo unspecified)	-2%	?	i	?
O=C(NCC1CCCCC1)C1CCc2nc(N3CCN(C(=O)C4CCC4)CC3)sc2C1 (stereo unspecified)	8%	-11%	i	-38%
Cc1ccc2c(n1)N(C)[C@H](CO)CCN(Cc1ccc(Cl)cc1)C2	-2%[70.6 µM]	?	i	71µM*
O=C(Nc1cccnc1)c1ccc2c(c1)OCCN(c1cccc(OC(F)(F)F)c1)C2	?	?	i	28µM*
O=C(Nc1ccc(Cl)cc1Cl)c1cccn2cncc12	-19%[70.6 µM]	?	45µM*	?
CNc1nccc(N2CCC(CC(=O)NCCC(C)C)CC2)n1	6%	?	i	32µM*
O=C1NC2(CCCN(Cc3cncs3)C2)COc2ccccc21 (stereo unspecified)	-6%	22µM*	i	28µM*
Cc1cc(C)cc(-c2ccc(CN3CCCC3C(=O)NCCc3ccc(F)cc3)cc2)c1 (stereo unspecified)	.	?	.	45µM*
Cc1cc(C)cc(-c2ccc(CN3CCCC(NC(=O)c4ccc(F)cc4)C3)cc2)c1 (stereo unspecified)	.	-20%	.	-28%
COc1ccc2ccc(OCc3nc(C(=O)N4CC(N5CCCCC5)C4)co3)cc2c1	-19%	?	?	?
COc1ccc(F)cc1-c1ccc(CN2CCCCC2C(=O)NCc2ccc(Cl)cc2)cc1 (stereo unspecified)	.	?	.	14µM*
COc1ccccc1-c1cccc(C(=O)N2CCN([S+](=O)([O-])c3cccs3)CC2)c1	.	?	.	20µM*
O=C(Cc1cccc(Cl)c1)N1CCCC(C(=O)N2CCC(N3CCOC3=O)CC2)C1 (stereo unspecified)	.	4%	.	i
O=C(COc1ccccc1)NC[C@H]1COCc2nc3cc(F)ccc3n21	?	?	i	79µM*
CCN(Cc1ccccc1)c1ncncc1-c1nc(-c2ccccc2)no1	-24%	?	i	79µM*
COc1ccc(-c2cc3c(=O)n(CCNC(=O)c4cccc(OC)c4OC)ccn3n2)cc1	-15%	?	6.3µM*	35µM*
CC1=C[C@@H](CNC(=O)CCCC(=O)O)[C@H](C(C)C)C[C@H]1Cc1nc2ccccc2n1C	1%[70.6 µM]	-7%[138 µM]	i	-12%[172 µM]
